Measured values published in a collection of fitness landscapes (doi:10.1126/science.1257360).
Over roughly 140,000 sequences, “enrichment ratio after two sorts for PhoP signalling” has its median near 0; the highest 2% begin near 11. The list comes from a sample in which the highest values are over-represented; it also holds similar and randomly drawn sequences.

B1: PhoQ; a variant is named by its letters at X, in order, P23837 (parent)
chain: MKKLLRLFFPLSLRVRFLLATAAVVLVLSLAYGMVALIGYSVSFDKTTFRLLRGESNLFYTLAKWENNKLHVELPENIDKQSPTMTLIYDENGQLLWAQRDVPWLMKMIQPDWLKSNGFHEIEADVNDTSLLLSGDHSIQQQLQEVREDDDDAEMTHSVAVNVYPATSRMPKLTIVVVDTIPVELKSSYMVWSWFIYVLSANLLLVIPLLWVAAWWSLRPIEALAKEVRELEEHNRELLNPATTRELTSLVRNLNRLLKSERERYDKYRTTLTDLTHSLKTPLXXLQXXLRSLRSEKMSVSDAEPVMLEQISRISQQIGYYLHRASMRGGTLLSRELHPVAPLLDNLTSALNKVYQRKGVNISLDISPEISFVGEQNDFVEVMGNVLDNACKYCLEFVEISARQTDEHLYIVVEDDGPGIPLSKREVIFDRGQRVDTLRPGQGVGLAVAREITEQYEGKIVAGESMLGGARMEVIFGRQHSAPKDE

Variants of: B1
Assay: enrichment ratio after two sorts for PhoP signalling (ratio (wild type AVST 3.29)); higher = more functional
Details: with PhoP (E. coli)

Variant | enrichment ratio
RPDP | ≤ 0.25
MVRG | ≤ 0.25
NTNY | ≤ 0.25
LYEH | ≤ 0.25
IGTK | ≤ 0.25
WQPW | ≤ 0.25
PICS | ≤ 0.25
DNDH | ≤ 0.25
WQRE | ≤ 0.25
LRQP | ≤ 0.25
HPHL | ≤ 0.25
GFYA | ≤ 0.25
DGSI | ≤ 0.25
GYWI | ≤ 0.25
IGSE | ≤ 0.25
TETG | 35.8
QETG | ≤ 0.25
METG | 4.62
SFGG | ≤ 0.25
PIPY | ≤ 0.25
KIVE | ≤ 0.25
EFFM | ≤ 0.25
YTSN | ≤ 0.25
NSSN | ≤ 0.25
STSN | 11.3

Variant | enrichment ratio
SLSN | 8.45
SSSN | 12.1
KSSN | ≤ 0.25
SCSN | 12.3
KQSN | ≤ 0.25
SDSN | ≤ 0.25
SNSN | 12.5
SRSN | ≤ 0.25
SQSN | 7.46
DMGM | ≤ 0.25
VHGA | ≤ 0.25
FTWC | ≤ 0.25
RPLR | ≤ 0.25
EKAY | ≤ 0.25
FPIV | ≤ 0.25
SGSG | 8.15
TGSN | 8.1
SGSN | 13.3
WDWH | ≤ 0.25
SESK | 5.02
SEFC | 10.4
SESH | 13.1
SENK | ≤ 0.25
SETC | 13.2
SRSQ | ≤ 0.25

Variant | enrichment ratio
SQSQ | 8.8
KYSC | ≤ 0.25
DDSC | ≤ 0.25
SESC | 18.4
SRSH | ≤ 0.25
SESQ | 13.9
LSYF | 0.698
FERS | ≤ 0.25
FKHR | ≤ 0.25
QKRW | ≤ 0.25
TIRN | ≤ 0.25
KKEL | ≤ 0.25
MLWA | ≤ 0.25
HFVY | ≤ 0.25
GASL | 3.66
KYEC | ≤ 0.25
SETA | 10.5
SLEC | ≤ 0.25
SETK | ≤ 0.25
SETH | 15.6
SETG | 9.95
SETW | 3.01
SEEC | 15.4
SETM | 18.3
SETI | 19.9

Variant | enrichment ratio
METM | 4.44
ICMG | ≤ 0.25
NYHW | ≤ 0.25
EGMK | ≤ 0.25
SVFE | ≤ 0.25
PKCE | ≤ 0.25
LWIA | ≤ 0.25
VVHK | ≤ 0.25
PWSL | ≤ 0.25
YMEP | ≤ 0.25
SANH | ≤ 0.25
SETE | 5.75
SEMH | 19.3
SETD | ≤ 0.25
SASK | ≤ 0.25
SASH | 12.2
STMH | 8.42
KYMH | ≤ 0.25
SETS | 12
DGLS | ≤ 0.25
FPTK | ≤ 0.25
DPHW | ≤ 0.25
WDVW | ≤ 0.25
QFAR | ≤ 0.25
VVQA | ≤ 0.25

Variant | enrichment ratio
PSLS | ≤ 0.25
WGGY | ≤ 0.25
ITTH | ≤ 0.25
DSGI | ≤ 0.25
NRIH | ≤ 0.25
GAPM | ≤ 0.25
GAIM | 15.4
GCIM | 24.5
KAIM | ≤ 0.25
GSIM | 11.6
GATM | 15.3
KATM | ≤ 0.25
GCGM | 2.98
GCCK | ≤ 0.25
GSTM | 6.87
GSWM | ≤ 0.25
NATM | ≤ 0.25
TSES | 2.55
SFWK | ≤ 0.25
AMIT | ≤ 0.25
NCDK | ≤ 0.25
DMRV | ≤ 0.25
EDCW | ≤ 0.25
MMNP | ≤ 0.25
DYLI | ≤ 0.25

Variant | enrichment ratio
FMTM | ≤ 0.25
NIIM | ≤ 0.25
NVIM | ≤ 0.25
GTIM | 2.86
GGIM | 13.9
MATM | 22.6
GNIM | 13.4
GIIM | 1.99
GVIM | 19.3
YHIM | ≤ 0.25
GVWM | ≤ 0.25
MAPM | ≤ 0.25
VKAK | ≤ 0.25
HKPF | ≤ 0.25
EDLF | ≤ 0.25
GLPS | ≤ 0.25
PYPA | ≤ 0.25
KRQM | ≤ 0.25
HDQM | ≤ 0.25
YYGF | ≤ 0.25
YSDV | ≤ 0.25
VFWT | ≤ 0.25
MESM | 19
FVSM | ≤ 0.25
MRSM | ≤ 0.25

Variant | enrichment ratio
FQSM | ≤ 0.25
MASM | 16.9
GVSM | 0.841
MVHF | 0.626
MVSM | 12.3
MVTM | 3.98
MQSM | 8.88
GYSM | ≤ 0.25
GQSM | 20.5
LDIM | ≤ 0.25
MSCN | 1.97
THNV | ≤ 0.25
ILTF | 0.323
GVMY | ≤ 0.25
KDHR | ≤ 0.25
GSQM | ≤ 0.25
GSSM | 11.2
QESM | 5.67
GEHF | ≤ 0.25
NESM | ≤ 0.25
GESF | 0.55
TESF | 11.5
GESM | 17.3
NESF | ≤ 0.25
TESM | 30

Variant | enrichment ratio
QESF | ≤ 0.25
GSSF | 0.449
TLHH | ≤ 0.25
FQMV | 0.463
MHQA | ≤ 0.25
NHWK | ≤ 0.25
ITGV | ≤ 0.25
KASM | ≤ 0.25
NASM | ≤ 0.25
TASM | 13.4
AEWF | ≤ 0.25
WRRW | ≤ 0.25
NHND | ≤ 0.25
SHND | ≤ 0.25
THND | 29.6
MKND | ≤ 0.25
AKND | ≤ 0.25
TKND | 12.6
DRLD | ≤ 0.25
HSGG | ≤ 0.25
